# Experimental data reported in PubChem BioAssay (NCATS).
# Inconclusive results are not listed. A call without a number means that no potency is given here. Calls of active or inactive are those of the source. The call rests on the fitted dose curve; in most records, active means well fitted cell-killing curve with a large enough effect; inconclusive means small, poorly fitted or top-dose-only effect, or effect the other way; inactive means no such curve, though single readings can be large or run the other way.
# How the values were obtained:
# [1] = Viability qHTS for spleen associated tyrosine kinase inhibitor (SYKi) naive MV4-11 cells (AID 1963823); conditions: MV4-11 AML viability, CellTiter-Glo luminescence, 72 h; series mostly up to 45 µM; further: nearly all actives have a fitted effect of over 40% in size
# In short: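 CellTiter-Glo luminescence, 10 min room-temperature incubation, gave viability. Cells: naive MV4-11 (500/well), treated 72 hr at 37 C, 5% CO2.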
# [2] = Viability qHTS for spleen associated tyrosine kinase inhibitor (SYKi) drug resistant MV4-11 cells (AID 1963824); conditions: SYKi-resistant MV4-11 viability, CellTiter-Glo, 72 h; series mostly up to 45 µM; further: nearly all actives have a fitted effect of over 35% in size
# In short: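 SYK inhibitor-resistant MV4-11 AML cells, 500 per well, added to predispensed compounds and incubated 72 hr at 37 C, 5% CO2. Viability measured by CellTiter-Glo luminescence after 10 min at room temperature.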
# Potency means the concentration at half of the fitted maximal effect.
SMILES,Potency [1],Potency [2]
COc1c2c(c(C)c3c1C(=O)OC3)OC1(C)CC(O)C34OC(OC)(CC(OC(C)=O)C3(C)C1C2)OC4(C)C (configuration not stated),inactive,inactive
COc1ccc(N(C(=O)Nc2c(C)cccc2C)c2cc(Nc3ccc(N4CCN(C)CC4)cc3)ncn2)c(OC)c1,2.31 µM (active),3.66 µM (active)
C=CC(C)(C)C12Nc3c(ccc4c3OC(C)(C)C=C4)C1(O)CC1C(=O)N3CCCC3C(=O)N12 (configuration not stated),inactive,4.47 µM (active)
Cn1sc(=O)n(Cc2ccccc2)c1=O,2.59 µM (active),2.91 µM (active)
COc1c2ccoc2nc2c(OC)c(O[C@@H]3O[C@@H](C)[C@H](O)[C@@H](O[C@@H]4O[C@H](CO)[C@@H](O)[C@H](O)[C@H]4O)[C@H]3OC(C)=O)ccc12,inactive,inactive
CN(C)CCCCCCNC(=O)c1cccc(-c2cc(O)c3ncccc3c2)c1,2.59 µM (active),3.26 µM (active)
CC(=O)c1c(O)cc2cccc3c2c1CC(C)(O)O3 (configuration not stated),inactive,inactive
COc1cc(C2OCC3(O)C(c4ccc(O[C@@H]5O[C@H](CO)[C@@H](O)[C@H](O)[C@H]5O)c(OC)c4)OCC23O)ccc1O (some centres not stated),inactive,inactive
COC(=O)c1sccc1S(=O)(=O)Nc1ccc(Nc2ccccc2)cc1OC,5.17 µM (active),3.26 µM (active)
C=CCc1ccc(O[C@@H]2O[C@H](CO)[C@@H](O)[C@H](O)[C@H]2O)c(OC)c1,inactive,inactive
O=C(c1c(F)ccc(NS(=O)(=O)N2CC[C@@H](F)C2)c1F)c1c[nH]c2ncc(-c3cnc(C4CC4)nc3)cc12,6.51 µM (active),8.2 µM (active)
